Results as given in PubChem BioAssay AID1159580 (chemical genetic matrix, 2015).
Where “and” joins values, the source holds several entries; their conditions need not be identical. Equal entries are not always repeated. Screen size: about 5,500 compounds; about 2,000 (36%) were called active. Another 18% or so got no clear call; they are omitted. No stated cut-off is given here; in the data, active means normalized growth mostly below about 0.91 (no sharp cut-off); inconclusive means no clear call, values can overlap the other calls; inactive means mostly above about 0.92. This is one part of the list.

Test: chemical genetic growth profiling, strain panel (AID 1159580);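 further: tested at 20 µM; growth read once vehicle control cultures reached saturation at 30 °C; 1 = growth at the plate median or of vehicle wells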
Conditions: S. cerevisiae deletion strains, growth OD
[1] = locus YHR030C, strain SLT2, stronger effect = lower value
[2] = locus YHR079C, strain IRE1, stronger effect = lower value
[3] = locus YJL095W, strain BCK1, stronger effect = lower value
[4] = locus YJR066W, strain TOR1, stronger effect = lower value
[5] = locus YLR113W, strain HOG1, stronger effect = lower value
[6] = locus YNL183C, strain NPR1, stronger effect = lower value
[7] = locus YOR231W, strain MKK1, stronger effect = lower value
[8] = locus YPL256C, strain CLN2, stronger effect = lower value

Measured: normalized growth

C[C@H]1CC2C([C@@H](O)C[C@@]3(C)C2CC[C@]3(O)C(=O)COC(=O)CCC(=O)O)[C@@]2(C)C=CC(=O)C=C12 (some centres undefined)
inactive: [1] 0.999 | [2] 1.02 | [3] 1.02 | [4] 1 | [5] 1.04 | [6] 0.995 | [7] 1.06 | [8] 1.03

CC1=C2[C@H]3OC(=O)[C@@H](C)[C@@H]3CC[C@@]2(C)C=CC1=O
inactive: locus YAL013W, strain DEP1, stronger effect = lower value 1.01 | locus YAL021C, strain ccr4, stronger effect = lower value 0.97 | locus YAL026C, strain drs2, stronger effect = lower value 0.968 | locus YAL030W, strain snc1, stronger effect = lower value 0.982 | locus YBL061C, strain skt5, stronger effect = lower value 0.968 | locus YBR009C, strain hhf1, stronger effect = lower value 0.975 | locus YBR021W, strain FUR4, stronger effect = lower value 0.972 | locus YBR023C, strain chs3, stronger effect = lower value 0.953 | locus YBR171W, strain sec66, stronger effect = lower value 0.962 | locus YBR229C, strain ROT2, stronger effect = lower value 1.01 | locus YBR231C, strain swc5, stronger effect = lower value 0.992 | locus YBR279W, strain paf1, stronger effect = lower value 0.994 | locus YCL011C, strain gbp2, stronger effect = lower value 0.979 | locus YCL016C, strain dcc1, stronger effect = lower value 0.995 | locus YCL029C, strain bik1, stronger effect = lower value 1.04 | locus YCL061C, strain MRC1, stronger effect = lower value 0.976 | locus YCL069W, strain vba3, stronger effect = lower value 0.967 | locus YCR088W, strain abp1, stronger effect = lower value 0.976 | locus YDL005C, strain med2, stronger effect = lower value 0.964 | locus YDL035C, strain GPR1, stronger effect = lower value 1.02 | locus YDL040C, strain nat1, stronger effect = lower value 0.979 | locus YDL074C, strain BRE1, stronger effect = lower value 1.02 | locus YDL101C, strain DUN1, stronger effect = lower value 1.02 | locus YDL185W, strain tfp1, stronger effect = lower value 1.02 | locus YDL192W, strain arf1, stronger effect = lower value 1.03 | locus YDR001C, strain nth1, stronger effect = lower value 0.98 | locus YDR069C, strain doa4, stronger effect = lower value 0.946 | locus YDR101C, strain arx1, stronger effect = lower value 1.01 | locus YDR137W, strain rgp1, stronger effect = lower value 0.972 | locus YDR159W, strain sac3, stronger effect = lower value 0.941 | locus YDR162C, strain NBP2, stronger effect = lower value 1.02 | locus YDR195W, strain ref2 0.953 | locus YDR297W, strain sur2, stronger effect = lower value 0.968 | locus YDR318W, strain mcm21, stronger effect = lower value 1.04 | locus YDR334W, strain swr1, stronger effect = lower value 0.96 | locus YDR335W, strain msn5, stronger effect = lower value 0.987 | locus YDR388W, stronger effect = lower value 1.01 | locus YDR392W, strain spt3, stronger effect = lower value 0.99 | locus YDR502C, strain sam2, stronger effect = lower value 1.02 | locus YEL003W, strain gim4, stronger effect = lower value 0.98 | locus YEL037C, strain rad23, stronger effect = lower value 0.978 | locus YEL061C, strain CIN8 (second series), stronger effect = lower value 0.972 | locus YEL061C, strain CIN8, stronger effect = lower value 1.01 | locus YER015W, strain faa2, stronger effect = lower value 0.974 | locus YER016W, strain bim1, stronger effect = lower value 0.978 | locus YER110C, stronger effect = lower value 1.02 | locus YER111C, strain swi4, stronger effect = lower value 0.963 | locus YER155C, strain BEM2 (second series), stronger effect = lower value 0.946 | locus YER155C, strain BEM2, stronger effect = lower value 1 | locus YER167W, strain BCK2, stronger effect = lower value 1.01 | locus YFR010W, strain ubp6, stronger effect = lower value 0.953 | locus YGL078C, strain dbp3, stronger effect = lower value 1.02 | locus YGL086W, strain mad1, stronger effect = lower value 1.01 | locus YGL167C, strain pmr1, stronger effect = lower value 0.963 | locus YGL173C, strain kem1, stronger effect = lower value 0.974 | locus YGL227W, strain vid30, stronger effect = lower value 0.984 | locus YGL240W, strain doc1, stronger effect = lower value 0.963 | locus YGL248W, strain PDE1, stronger effect = lower value 1.03 | locus YGL253W, strain hxk2, stronger effect = lower value 0.98 | locus YGR078C, strain PAC10, stronger effect = lower value 1.02 | locus YGR135W, strain pre9, stronger effect = lower value 1.03 | locus YGR229C, strain SMI1, stronger effect = lower value 1.05 | locus YGR252W, strain gcn5, stronger effect = lower value 0.991 | locus YHR013C, strain ard1, stronger effect = lower value 0.956 | locus YHR027C, strain rpn1, stronger effect = lower value 0.986 | [1] 0.981 | locus YHR079C, strain IRE1 (second series), stronger effect = lower value 1.02 | [2] 1 | locus YHR094C, strain hxt1, stronger effect = lower value 1.03 | locus YHR129C, strain ARP1, stronger effect = lower value 1.01 | locus YHR142W, strain chs7, stronger effect = lower value 0.98 | locus YHR200W, strain rpn10, stronger effect = lower value 1.01 | locus YIL066C, strain RNR3, stronger effect = lower value 1.02 | locus YIL073C, strain SPO22, stronger effect = lower value 1.06 | locus YIL125W, strain kgd1, stronger effect = lower value 1.02 | locus YIR030C, strain dcg1, stronger effect = lower value 1.02 | locus YJL092W, strain hpr5, stronger effect = lower value 0.975 | locus YJL095W, strain BCK1 (second series), stronger effect = lower value 0.964 | [3] 1.03 and 0.993 | locus YJL115W, strain asf1, stronger effect = lower value 0.973 | locus YJL129C, strain trk1, stronger effect = lower value 0.962 | locus YJL134W, strain LCB3, stronger effect = lower value 1.01 | locus YJL154C, strain vps35, stronger effect = lower value 0.98 | locus YJL164C, strain tpk1, stronger effect = lower value 0.984 | locus YJL166W, strain qcr8, stronger effect = lower value 0.969 | locus YJL168C, strain set2, stronger effect = lower value 1.02 | locus YJL187C, strain SWE1 (second series), stronger effect = lower value 1.02 | locus YJL187C, strain SWE1, stronger effect = lower value 0.966 | locus YJR043C, strain POL32, stronger effect = lower value 1.01 | [4] 0.956 | locus YJR075W, strain HOC1, stronger effect = lower value 1.02 | locus YKL009W, strain mrt4, stronger effect = lower value 1.03 | locus YKL068W, stronger effect = lower value 0.995 | locus YKL085W, strain MDH1 (second series), stronger effect = lower value 1.02 | locus YKL085W, strain MDH1, stronger effect = lower value 1.02 | locus YKL160W, strain elf1, stronger effect = lower value 0.994 | locus YKL190W, strain CNB1, stronger effect = lower value 1.01 | locus YKR001C, strain vps1, stronger effect = lower value 1.03 | locus YKR026C, strain gcn3, stronger effect = lower value 0.965 | locus YKR091W, strain srl3, stronger effect = lower value 0.983 | locus YLL001W, strain dnm1, stronger effect = lower value 0.996 | locus YLL026W, stronger effect = lower value 0.995 | locus YLL041C, strain sdh2, stronger effect = lower value 0.998 | locus YLR027C, strain aat2, stronger effect = lower value 0.979 | locus YLR039C, strain RIC1, stronger effect = lower value 1.04 | locus YLR058C, strain SHM2, stronger effect = lower value 1.02 | locus YLR102C, strain apc9, stronger effect = lower value 1.03 | [5] 0.963 | locus YLR221C, strain rsa3, stronger effect = lower value 0.959 | locus YLR258W, strain gsy2, stronger effect = lower value 0.985 | locus YLR262C, strain YPT6 (second series), stronger effect = lower value 0.997 | locus YLR262C, strain YPT6, stronger effect = lower value 1.06 | locus YLR268W, strain sec22, stronger effect = lower value 1.02 | locus YLR320W, strain mms22, stronger effect = lower value 0.978 | locus YLR342W, strain FKS1 (second series), stronger effect = lower value 1.01 | locus YLR342W, strain FKS1, stronger effect = lower value 0.974 | locus YLR357W, strain rsc2, stronger effect = lower value 0.948 | locus YLR370C, strain arc18, stronger effect = lower value 0.977 | locus YLR371W, strain rom2, stronger effect = lower value 1.01 | locus YLR384C, strain iki3, stronger effect = lower value 0.96 | locus YLR418C, strain cdc73, stronger effect = lower value 1.03 | locus YML016C, strain PPZ1, stronger effect = lower value 1.02 | locus YML032C, strain rad52, stronger effect = lower value 1.02 | locus YML120C, strain ndi1, stronger effect = lower value 1.01 | locus YML124C, strain tub3, stronger effect = lower value 1.02 | locus YMR058W, strain fet3, stronger effect = lower value 0.977 | locus YMR078C, strain ctf18, stronger effect = lower value 1.04 | locus YMR125W, strain sto1, stronger effect = lower value 0.968 | locus YMR129W, stronger effect = lower value 0.997 | locus YMR205C, strain PFK2, stronger effect = lower value 0.982 | locus YMR223W, strain ubp8, stronger effect = lower value 1.01 | locus YMR231W, strain pep5, stronger effect = lower value 0.973 | locus YMR263W, strain SAP30, stronger effect = lower value 1.02 | locus YMR307W, strain GAS1, stronger effect = lower value 1.05 | locus YNL067W, strain RPL9B, stronger effect = lower value 1.02 | locus YNL071W, strain lat1, stronger effect = lower value 0.994 | locus YNL153C, strain GIM3, stronger effect = lower value 1.03 | [6] 0.951 | locus YNL209W, strain ssb2, stronger effect = lower value 0.981 | locus YNL233W, strain BNI4, stronger effect = lower value 1.02 | locus YNL248C, strain rpa49, stronger effect = lower value 0.962 | locus YNL250W, strain rad50, stronger effect = lower value 1.04 | locus YNL271C, strain bni1, stronger effect = lower value 1.02 | locus YNL298W, strain CLA4, stronger effect = lower value 1.03 | locus YNL307C, strain MCK1, stronger effect = lower value 1.03 | locus YNL322C, strain KRE1 (second series), stronger effect = lower value 0.954 | locus YNR049C, strain mso1, stronger effect = lower value 0.983 | locus YNR052C, strain pop2, stronger effect = lower value 1.01 | locus YOL012C, strain htz1 0.992 | locus YOL147C, strain pex11, stronger effect = lower value 1.02 | locus YOR001W, strain rrp6, stronger effect = lower value 0.939 | locus YOR061W, strain CKA2, stronger effect = lower value 1.02 | locus YOR069W, strain VPS5, stronger effect = lower value 1.01 | locus YOR070C, strain gyp1, stronger effect = lower value 0.984 | locus YOR080W, strain dia2, stronger effect = lower value 0.97 | locus YOR083W, strain WHI5, stronger effect = lower value 1.01 | locus YOR106W, strain vam3, stronger effect = lower value 1 | locus YOR136W, strain idh2, stronger effect = lower value 1.01 | locus YOR144C, strain elg1, stronger effect = lower value 1.02 | locus YOR184W, strain ser1, stronger effect = lower value 1.03 | [7] 0.965 | locus YOR265W, strain rbl2, stronger effect = lower value 0.99 | locus YOR270C, strain vph1, stronger effect = lower value 0.926 | locus YOR290C, strain snf2, stronger effect = lower value 0.982 | locus YOR316C, strain cot1, stronger effect = lower value 1.02 | locus YPL051W, strain arl3, stronger effect = lower value 0.987 | locus YPL078C, strain atp4, stronger effect = lower value 0.988 | locus YPL106C, strain sse1, stronger effect = lower value 0.96 | locus YPL240C, strain hsp82, stronger effect = lower value 0.964 | locus YPL241C, strain CIN2, stronger effect = lower value 1.01 | [8] 0.977 | locus YPR119W, strain clb2, stronger effect = lower value 1.01 | locus YPR141C, strain kar3, stronger effect = lower value 1.02 | locus YPR163C, strain tif3, stronger effect = lower value 1.03 | locus YPR167C, strain met16, stronger effect = lower value 1.02 | strain wtn01, stronger effect = lower value 1
